Mito fusion yeast – qHTS Assay for Small Molecule Inhibitors of Mitochondrial Division or Activators of Mitochondrial Fusion. S. cerevisiae fusion-defective mutant growth rescue, CellTiterGlo 48 h. Potency, µM (series often up to 46.1 µM), for the others: top-dose growth rescue (activation), actives largely listed as activators. actives 0.23% (n = 320,000). AID 485298, 2010; further: % of control where 0% means no effect; nearly all actives have a fitted effect of over 45% in size
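Read-out: ATP-based luminescence (CellTiterGlo, 10 min ambient) reporting growth of fusion-defective ts yeast after 48 hours at 37C on glycerol/ethanol YPEG medium in the presence of compound.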
Abeta rescue – qHTS for compounds that reverse cellular toxicity of Amyloid beta (A-beta) peptide in yeast: Primary Screen; yeast expressing A-beta42, growth rescue, OD600, 48 h; response scale: 0% DMSO, 100% iron-clioquinol control; Potency, µM (titrated, usually from 46.1 µM), most hits filed as activators; actives 0.063% (n = 410,000); further: nearly all actives have a fitted effect of over 55% in size
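Yeast A-beta toxicity model in growth medium with pinned compounds, 48 h at 30 C; growth read as absorbance at 600 nm. Normalized to FeCl3/clioquinol equimolar mix (positive) and DMSO (negative).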
TDP-43 yeast inh – qHTS of TDP-43 Inhibitors | TDP-43 expressing yeast growth rescue, BacTiter-Glo, 24 h | Potency, µM (titrated, usually from 46.1 µM), inactives show at the highest dose growth rescue (activation), most hits filed as activators | actives 1.8% (n = 410,000); further: % of control where 0% means no effect; nearly all actives have a fitted effect of over 50% in size
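Cell-based yeast growth screen: TDP-43 expression induced in galactose, inoculum OD600=0.02 after raffinose pregrowth to mid-log. Read-out BacTiter-Glo luminescence at 24 hr, 30 deg C; inhibition of toxicity seen as signal increase.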
aSyn yeast inh – qHTS of alpha-syn Inhibitors; Yeast expressing alpha-synuclein, growth rescue, BacTiter-Glo, 24 h; Potency, µM (highest dose often 46.1 µM), inactives show top-dose growth rescue (activation), usual class: activators; actives 0.14% (n = 370,000); further: % of control where 0% means no effect; nearly all actives have a fitted effect of over 65% in size
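Galactose-induced alpha-syn yeast (OD600=0.02, raffinose-pregrown) + pinned cpd, 24 hr, 30 deg C; growth by BacTiter-Glo luminescence. Growth restoration scores as activation.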
FUS suppressor – qHTS for Suppressors of FUS Proteinopathy: Primary screen using FUS-linked yeast assay | S. cerevisiae FUS-expressing, growth rescue, OD600, 24 h | Potency, µM (highest dose often 76.6 µM), most hits filed as activators | actives 0.24% (n = 390,000);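 further: plate controls were DMSO vehicle for no effect and reference control for full effect; nearly all actives have a fitted effect of over 55% in size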
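Yeast FUS proteinopathy model; galactose-induced FUS (2%), starting OD 0.005. Cpds in dilution series, 24hr, 30C, 99% humidity. Abs 600 nm growth. Pos ctrl CP55940 (top 92uM final); neg ctrl DMSO.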
* marks the source's active call; other numbers are inactive results; [ ] = another dose, or the depositor's remark. A selection: hits, their analogues and other compounds. The true share with any hit is near 2.2%. The call rests on the fitted dose curve; in most records, active means well fitted curve in the direction sought with a large enough effect; inconclusive means small, poorly fitted or top-dose-only effect, or another doubt; inactive means no such curve, though single readings can be large; an effect the other way counts as inactive or inconclusive. Potency means the concentration at half of the fitted maximal effect.

CC(=O)c1ccc(NC(=O)c2nc(-c3ccccc3)n(-c3ccc(Cl)cc3)n2)cc1 was read as Abeta rescue inactive, TDP-43 yeast inh 7.9µM* and FUS suppressor inactive.
O=c1oc2ccccc2c2c1ccc1ccccc12 was read as Abeta rescue inactive, TDP-43 yeast inh 35µM*, aSyn yeast inh 7% and FUS suppressor inactive.
For Cc1cc(NC(=O)COC(=O)[C@@H](NS(=O)(=O)c2ccccc2)C(C)C)no1 the results were Mito fusion yeast 3%, Abeta rescue inactive, TDP-43 yeast inh 19%, aSyn yeast inh 7% and FUS suppressor inactive.
COc1ccc(OC)c(CNC(=O)c2ccc3nc(C(C)C)oc3c2)c1 was read as Abeta rescue inactive, TDP-43 yeast inh 13% and FUS suppressor inconclusive.
Screening Cc1ccc(-c2ccc(CCC(=O)O)n2C(C)C)cc1 returned Mito fusion yeast 3%, Abeta rescue inactive, TDP-43 yeast inh 35µM*, aSyn yeast inh 2% and FUS suppressor inactive.
Screening c1ccc2c(c1)CCN(c1ncnc3nc[nH]c13)C2 returned Mito fusion yeast 3%, Abeta rescue inactive, TDP-43 yeast inh -16%, aSyn yeast inh 1% and FUS suppressor inactive.
`Cc1cc(Cl)ccc1OCC(=O)N1CCN(c2ncccn2)CC1` gave Mito fusion yeast 18%, Abeta rescue inactive, TDP-43 yeast inh inconclusive, aSyn yeast inh 7% and FUS suppressor inactive.
Cc1ccc(CSCC(=O)N2CCN(c3ccccc3F)CC2)cc1 was read as Abeta rescue inactive, TDP-43 yeast inh inconclusive and FUS suppressor inconclusive.
For COc1ccc(NC(=O)CSc2nc(-c3ccc(OC)cc3)[nH]c2-c2ccc(OC)cc2)cc1 the results were Abeta rescue inactive, TDP-43 yeast inh 11% and FUS suppressor inactive.
`Cc1occc1C(=O)n1nnc2ccccc21` gave Mito fusion yeast -4%, Abeta rescue inactive, TDP-43 yeast inh 16µM*, aSyn yeast inh 11% and FUS suppressor inactive.
`Cc1cccc(Nc2nc(NCc3ccco3)nc(N3CCOCC3)n2)c1` gave Mito fusion yeast -16%, Abeta rescue inactive, TDP-43 yeast inh 13µM*, aSyn yeast inh 13% and FUS suppressor inactive.
Screening Cc1cc2ncn(/N=C/c3ccc([N+](=O)[O-])s3)c2cc1C returned Mito fusion yeast 2%, Abeta rescue inactive, TDP-43 yeast inh 13µM* and aSyn yeast inh 10%.
`Cc1nnc2c3ccccc3nc(N3CCN(c4cccc(Cl)c4)CC3)n12` gave Abeta rescue inactive, TDP-43 yeast inh 25µM* and FUS suppressor inactive.
For COc1ccccc1CNC(=O)c1ccc(-c2nc(CS(=O)(=O)c3ccc(C)cc3)c(C)o2)cc1 the results were Abeta rescue inactive, TDP-43 yeast inh 8% and FUS suppressor inactive.
CC1CCC/C(=C\Nc2ccc3c(c2)OCO3)C1=O (configuration not stated) was read as Mito fusion yeast 0%, Abeta rescue inactive, TDP-43 yeast inh -10%, aSyn yeast inh -4% and FUS suppressor 16µM*.
Screening CCCCN(C)C(=O)c1cc2cc3cc(OC)ccc3nc2o1 returned Mito fusion yeast 19%, Abeta rescue inactive, TDP-43 yeast inh inconclusive, aSyn yeast inh 4% and FUS suppressor inactive.
COc1cc2nc(N(C)C)nc(NC3CCN(C)CC3)c2cc1OC was read as aSyn yeast inh -2%.
COc1cccc(/C=C/C(=O)c2cccc([N+](=O)[O-])c2)c1OC was read as Mito fusion yeast 2%, Abeta rescue inactive, TDP-43 yeast inh 11µM*, aSyn yeast inh -1% and FUS suppressor inactive.
Cc1cccc(N2CCN(c3nc4ccc(C)cc4n4cnnc34)CC2C)c1 (configuration not stated) was read as Abeta rescue inactive, TDP-43 yeast inh 35µM* and FUS suppressor inactive.
Screening Cc1ccc2nc(N(Cc3cccnc3)C(=O)C3CCCCC3)sc2c1 returned Abeta rescue inactive, TDP-43 yeast inh 5.6µM* and FUS suppressor inactive.
For CCC(=O)Oc1c(Sc2ccc(Cl)cc2)c(C)nn1C(C)(C)C the results were Abeta rescue inactive, TDP-43 yeast inh inconclusive and FUS suppressor inactive.
Screening COc1ccc(C(=O)c2cnc3ccccc3c2-c2ccccc2)cc1 returned Mito fusion yeast 9%, Abeta rescue inactive, TDP-43 yeast inh 35µM*, aSyn yeast inh 13% and FUS suppressor inactive.
Cc1cc(C)nc(N(C#N)CCOc2ccccc2)n1 was read as Mito fusion yeast 1%, Abeta rescue inactive, TDP-43 yeast inh 13µM*, aSyn yeast inh inconclusive and FUS suppressor inactive.
`COc1ccc(/C=C2\C(=O)ON=C2c2ccccc2)cc1` gave Mito fusion yeast -9%, Abeta rescue inactive, TDP-43 yeast inh inconclusive, aSyn yeast inh 14% and FUS suppressor inactive.
For Cc1nc2cc(C(=O)N3CCN(C(=O)C(Cl)Cl)CC3)ccc2n1C1CCCC1 the results were FUS suppressor inactive.
`COc1ccc(S(=O)(=O)Nc2ccccn2)cc1` gave Mito fusion yeast -1%, Abeta rescue inactive, TDP-43 yeast inh -12%[1.82 µM], aSyn yeast inh 3% and FUS suppressor inactive.
Screening CC(=O)OC[C@@H]1CN(Cc2cccc(C(F)(F)F)c2)C[C@H](n2cnc3c(NCc4ccco4)ncnc32)O1 returned Abeta rescue inactive, TDP-43 yeast inh 11µM*, aSyn yeast inh 3% and FUS suppressor inconclusive.
For COc1ccccc1Cc1c(-c2ccc(F)cc2)nc2c(C)cc(Br)cn12 the results were Abeta rescue inactive, TDP-43 yeast inh inconclusive, aSyn yeast inh 23% and FUS suppressor inactive.
CCn1c(SCC(=O)Nc2ccc3c(c2)c2ccccc2n3CC)nnc1-c1ccco1 was read as Mito fusion yeast 5%, Abeta rescue inactive, TDP-43 yeast inh 20%, aSyn yeast inh -11% and FUS suppressor 25µM*.
Screening Nc1c(Nc2ccccc2)c2ccccc2oc1=O returned Mito fusion yeast -4%, Abeta rescue inactive, TDP-43 yeast inh inconclusive, aSyn yeast inh 18µM* and FUS suppressor inactive.

High-throughput results as filed in PubChem.
